SMILES strings stand for the structures. Results filed as inconclusive are left out. Active and inactive are the calls of the source. Rule for the calls, unless noted: active = hit-call score of the fitted dose curve at least 0.9, where 1 is the maximum; inactive = score below 0.9.

The AC50 is the midpoint of the concentration-response curve, whichever way the signal moves.

Assay [1] can be described thus: BSK_3C_VCAM1: BioMAP Diversity Plus: 3C Assay for Vascular cell adhesion molecule 1 (VCAM1) Biomarker Activity (AID 2282999). As to conditions: BioMAP 3C HUVEC, VCAM1 ELISA, cytokine-stimulated; actives raise or lower the signal. In short, it runs like this:
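Human umbilical vein endothelial cells (3C system), biomarker read by ELISA 24 h after dosing; bidirectional fit against DMSO baseline. Cytotoxicity tracked by SRB total-protein staining in parallel cultures at biomarker time.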
A general note: ELISA stands for enzyme-linked immunosorbent assay.

Assay [2] in a line: BSK_4H_Eotaxin3: BioMAP Diversity Plus: 4H Assay for Eotaxin 3 Biomarker Activity (AID 2283000).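 For outcome: CCL26 protein level quantified by ELISA in parallel with SRB cytotoxicity check.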 The note with it: primary human endothelial cells (HUVEC); actives raise or lower the signal. In short, it runs like this: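 ELISA quantitation of CCL26 (Eotaxin-3) protein from chemically dosed human vascular endothelial cells at 24 h; increases and decreases both scored relative to DMSO-treated baseline.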

Assay [3] deals with human Peroxisome Proliferator-activated Receptor delta (PPARd), PPARD (gene 5467) (UniProt Q03181). Description: ATG_PPARd_TRANS: Attagene TRANS-FACTORIAL HepG2 Assay for human Peroxisome Proliferator-activated Receptor delta (PPARd) (AID 2283002; active = hit-call score of the fitted dose curve at least 0.9, where 1 is the maximum). In short, it runs like this:
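Fluorescence from capillary electrophoresis of labelled RT-PCR reporter fragments gives the signal; DMSO sets baseline. Cells: HepG2 transiently carrying GAL4-UAS reporter units plus chimeric nuclear receptor-Gal4 proteins, exposed to chemicals for 24 h.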

Read-out in assay [4]: Intercellular Adhesion Molecule 1 (ICAM1), ICAM1 (gene 3383)
Description: BSK_3C_ICAM1: BioMAP Diversity Plus: 3C Assay for Intercellular Adhesion Molecule 1 (ICAM1) Biomarker Activity (AID 2283003). As to conditions: primary human endothelial cells (HUVEC); actives raise or lower the signal. The method, boiled down:
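ICAM-1 levels measured by ELISA after HUVEC cultures in the 3C system had been dosed for 24 h. Gain or loss of signal relative to DMSO was fitted in both directions.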

Assay [5] deals with human Retinoic Acid Receptor beta (RARb), RARB (gene 5915) (UniProt P10826). Description: ATG_RARb_TRANS: Attagene TRANS-FACTORIAL HepG2 Assay for human Retinoic Acid Receptor beta (AID 2283004; active = hit-call score of the fitted dose curve at least 0.9, where 1 is the maximum). The method, boiled down: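 Fluorescent capillary-electrophoresis detection of GAL4-UAS reporter mRNA defines the endpoint, with induction over DMSO-treated wells scored as activity. Transiently transfected human hepatoma HepG2 cells expressing exogenous NR–Gal4 proteins are exposed to test chemicals for 24 h.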
Sequence of human Retinoic Acid Receptor beta (RARb), RARB (gene 5915) (P10826 whole entry, looked up, the tested form may be a part): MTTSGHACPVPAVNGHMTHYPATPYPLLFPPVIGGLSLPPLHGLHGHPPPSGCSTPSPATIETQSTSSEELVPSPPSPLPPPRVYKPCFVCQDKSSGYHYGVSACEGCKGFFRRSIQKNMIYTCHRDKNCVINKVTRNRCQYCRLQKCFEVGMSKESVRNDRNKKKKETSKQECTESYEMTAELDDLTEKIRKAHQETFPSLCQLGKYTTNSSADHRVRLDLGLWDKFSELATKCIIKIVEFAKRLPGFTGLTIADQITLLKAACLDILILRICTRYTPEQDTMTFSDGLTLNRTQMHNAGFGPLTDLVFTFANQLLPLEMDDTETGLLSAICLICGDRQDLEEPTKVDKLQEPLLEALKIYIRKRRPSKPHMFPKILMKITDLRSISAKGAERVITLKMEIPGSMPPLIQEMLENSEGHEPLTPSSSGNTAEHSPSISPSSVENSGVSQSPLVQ

Assay [6] has as its target Retinoic acid receptor alpha (Homo sapiens) (UniProt P10276). The assay can be described thus: ATG_RARa_TRANS: Attagene TRANS-FACTORIAL HepG2 Assay for human Retinoic Acid Receptor alpha (RARa) (AID 2283005; active = hit-call score of the fitted dose curve at least 0.9, where 1 is the maximum;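 for AC50: potency for increased reporter signal meaning RARa activation over DMSO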). The method, boiled down: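 HepG2 transiently transfected with multiplex GAL4-UAS reporter units including a human RARa–GAL4 chimera; 24 h compound exposure. Reporter mRNA quantified by RT-PCR, 6-FAM labeling and capillary electrophoresis; gain of signal versus DMSO.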

A short description of assay [7]: BSK_3C_Proliferation: Cell Proliferation Assessment in the BioMAP Diversity Plus: 3C Assay (AID 2283006).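 For AC50: potency may reflect either rise or fall in cell number versus DMSO.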 As to conditions: primary human endothelial cells (HUVEC). The method, boiled down: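 Read-out is total protein by SRB absorbance at 560 nm, taken as a proxy for relative cell number. Primary human umbilical vein endothelium cultured below confluence was dosed for 48 h, TCA-fixed and SRB-stained; curves were fitted bidirectionally versus DMSO.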

The target of assay [8] is Peroxisome proliferator-activated receptor gamma (Homo sapiens) (UniProt P37231). The assay can be described thus: ATG_PPARg_TRANS: Attagene TRANS-FACTORIAL HepG2 Assay for human Peroxisome Proliferator-activated Receptor-gamma (PPARg) (AID 2283007; active = hit-call score of the fitted dose curve at least 0.9, where 1 is the maximum). The method, boiled down: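 Liver-derived HepG2 cells expressing an exogenous NR-Gal4 chimera alongside GAL4-UAS reporter genes; 24 h exposure. Fluorescence of reporter RT-PCR products, separated by capillary electrophoresis, gives mRNA induction relative to DMSO.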
Sequence of Peroxisome proliferator-activated receptor gamma (Homo sapiens) (P37231 whole entry, looked up, the tested form may be a part): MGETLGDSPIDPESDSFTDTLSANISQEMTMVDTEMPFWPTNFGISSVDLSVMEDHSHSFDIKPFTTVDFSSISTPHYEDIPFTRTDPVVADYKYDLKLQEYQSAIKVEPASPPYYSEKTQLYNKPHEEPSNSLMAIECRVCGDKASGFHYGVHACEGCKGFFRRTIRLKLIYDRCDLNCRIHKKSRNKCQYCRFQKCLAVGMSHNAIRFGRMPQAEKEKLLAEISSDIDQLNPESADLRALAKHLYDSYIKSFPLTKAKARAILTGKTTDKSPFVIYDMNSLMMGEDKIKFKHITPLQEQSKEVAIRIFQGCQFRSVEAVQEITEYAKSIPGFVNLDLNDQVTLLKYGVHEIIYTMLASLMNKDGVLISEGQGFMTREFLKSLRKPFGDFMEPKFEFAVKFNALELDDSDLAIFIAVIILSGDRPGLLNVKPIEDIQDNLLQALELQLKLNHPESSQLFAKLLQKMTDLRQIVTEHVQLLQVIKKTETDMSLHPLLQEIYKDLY

For assay [9], the target named is Nuclear receptor subfamily 1 group I member 2 (Homo sapiens) (UniProt O75469). The assay can be described thus: ATG_PXR_TRANS: Attagene TRANS-FACTORIAL HepG2 Assay for human Pregnane X Receptor (PXR) (AID 2283008; active = hit-call score of the fitted dose curve at least 0.9, where 1 is the maximum). The method, boiled down: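 Read-out is fluorescence of labelled reporter cDNA fragments separated by capillary electrophoresis after RT-PCR and HpaI digestion. Source: HepG2 cells carrying PXR-GAL4/UAS reporter constructs, treated 24 h; activity fitted upward relative to DMSO.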

The target in assay [10] is human Retinoic Acid Receptor gamma (RARg), RARG (gene 5916) (UniProt P13631). Description: ATG_RARg_TRANS: Attagene TRANS-FACTORIAL HepG2 Assay for human Retinoic Acid Receptor gamma (RARg) (AID 2283009; active = hit-call score of the fitted dose curve at least 0.9, where 1 is the maximum). The method, boiled down:
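Transient transfection of HepG2 with multi-reporter constructs, then 24 h chemical treatment. Total RNA isolated, reverse-transcribed, PCR-amplified, fluorescently labelled and resolved by capillary electrophoresis; activity scored as mRNA induction versus DMSO.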

Assay [11] deals with human Retinoid X Receptor beta (RXRb), RXRB (gene 6257) (UniProt P28702). Description: ATG_RXRb_TRANS: Attagene TRANS-FACTORIAL HepG2 Assay for human Retinoid X Receptor beta (RXRb) (AID 2283013; active = hit-call score of the fitted dose curve at least 0.9, where 1 is the maximum). The method, boiled down:
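Transfect HepG2 with GAL4-UAS multi-reporter constructs (chimeric NR-Gal4, TRANS format); dose compound 24 h; isolate RNA, RT-PCR, FAM primer extension, HpaI digest; quantify by capillary electrophoresis; positive direction vs DMSO.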

The target in assay [12] is human Thyroid Receptor alpha (THRa1), THRA (gene 7067) (UniProt P10827). Description: ATG_THRa1_TRANS: Attagene TRANS-FACTORIAL HepG2 Assay for human Thyroid Receptor alpha (THRa1) (AID 2283014; active = hit-call score of the fitted dose curve at least 0.9, where 1 is the maximum). In short, it runs like this: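 Measured here is mRNA from a GAL4-UAS reporter in transfected HepG2 cells carrying a Gal4-fused receptor, 24 h post-dose. DMSO served as negative control and baseline.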
Sequence of human Thyroid Receptor alpha (THRa1), THRA (gene 7067) (P10827 whole entry, looked up, the tested form may be a part): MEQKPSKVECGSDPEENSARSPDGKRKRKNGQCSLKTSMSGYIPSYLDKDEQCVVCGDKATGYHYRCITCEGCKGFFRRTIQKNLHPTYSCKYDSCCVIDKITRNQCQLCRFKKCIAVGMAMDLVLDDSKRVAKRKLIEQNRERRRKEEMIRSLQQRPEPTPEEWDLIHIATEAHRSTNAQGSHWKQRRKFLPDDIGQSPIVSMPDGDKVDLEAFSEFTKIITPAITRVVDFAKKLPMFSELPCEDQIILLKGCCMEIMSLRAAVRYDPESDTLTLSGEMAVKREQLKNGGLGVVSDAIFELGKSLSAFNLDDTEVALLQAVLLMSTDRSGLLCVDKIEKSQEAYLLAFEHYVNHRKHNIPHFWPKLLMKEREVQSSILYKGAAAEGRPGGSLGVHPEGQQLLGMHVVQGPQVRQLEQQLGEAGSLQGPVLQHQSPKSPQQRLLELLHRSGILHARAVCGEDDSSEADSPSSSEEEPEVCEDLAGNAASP

Read-out in assay [13]: E-selectin (Homo sapiens) (UniProt P16581)
Description: BSK_3C_Eselectin: BioMAP Diversity Plus: 3C Assay for Eselectin Biomarker Activity (AID 2283015).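 For outcome: cell surface E-selectin protein quantified by ELISA 24 h after dosing.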 As to conditions: primary human endothelial cells (HUVEC); actives raise or lower the signal. In short, it runs like this:
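Endpoint derived by bidirectional fitting against DMSO vehicle; signal is ELISA-detected E-selectin from primary HUVEC at 24 h post-dosing, with parallel SRB staining (0.1% SRB, 560 nm) flagging cytotoxicity.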

Read-out in assay [14]: Monocyte Chemoattractant Protein-1 (MCP1), CCL2 (gene 6347)
The assay can be described thus: BSK_4H_MCP1: BioMAP Diversity Plus: 4H Assay for Monocyte Chemoattractant Protein-1 (MCP1) Biomarker Activity (AID 2283018). As to conditions: primary human endothelial cells (HUVEC); actives raise or lower the signal. The method, boiled down:
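ELISA read-out of MCP-1 from human vascular endothelial primary cells taken at 24 hours after compound exposure. Activity was fitted in both directions relative to DMSO, which served as negative control.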

For assay [15], the target named is human RAR-related Orphan Receptor gamma (RORg), RORC (gene 6097) (UniProt P51449). The assay can be described thus: ATG_RORg_TRANS: Attagene TRANS-FACTORIAL HepG2 Assay for human RAR-related Orphan Receptor gamma (RORg) (AID 2283011; active = hit-call score of the fitted dose curve at least 0.9, where 1 is the maximum). The method, boiled down:
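Chimeric RORg-Gal4 transactivation in transfected HepG2; 24 h exposure; RT-PCR/capillary electrophoresis readout of reporter mRNA, DMSO baseline.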

Assay [16] has as its target Retinoic acid receptor RXR-alpha (Homo sapiens) (UniProt P19793). Description: ATG_RXRa_TRANS: Attagene TRANS-FACTORIAL HepG2 Assay for human Retinoid X Receptor alpha (RXRa) (AID 2283012; active = hit-call score of the fitted dose curve at least 0.9, where 1 is the maximum). In short, it runs like this:
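Transient transfection of human HepG2 with multiple GAL4-UAS reporter constructs; 24 h compound exposure; total RNA isolated, reverse-transcribed, PCR-amplified, 6-FAM labelled, HpaI-cut, resolved by capillary electrophoresis. Positive-direction fit versus DMSO.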

Read-out in assay [17]: Interleukin-1 alpha (IL1a), IL1A (gene 3552)
Description: BSK_BE3C_IL1a: BioMAP Diversity Plus: BE3C Assay for Interleukin-1 alpha (IL1a) Biomarker Activity (AID 2283016). As to conditions: primary human bronchial epithelial cells; actives raise or lower the signal. In short, it runs like this: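 BE3C primary human bronchial epithelium; cpd 24 h; IL-1a by ELISA; bidirectional fit vs DMSO; parallel SRB (0.1% SRB, 10% TCA fix, 560 nm) for cytotoxicity.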

Read-out in assay [18]: Monocyte Chemoattractant Protein-1 (MCP1), CCL2 (gene 6347)
The assay can be described thus: BSK_3C_MCP1: BioMAP Diversity Plus: 3C Assay for Monocyte Chemoattractant Protein-1 (MCP1) Biomarker Activity (AID 2283017). As to conditions: primary human endothelial cells (HUVEC); actives raise or lower the signal. The method, boiled down: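 Using human vascular primary endothelium, researchers measured MCP-1 by ELISA 24 h after treatment, with DMSO serving as negative control for bidirectional fitting.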

Assay [19] concerns the target human RAR-related Orphan Receptor beta (RORb), RORB (gene 6096) (UniProt Q92753). The assay can be described thus: ATG_RORb_TRANS: Attagene TRANS-FACTORIAL HepG2 Assay for human RAR-related Orphan Receptor beta (RORb) (AID 2283010; active = hit-call score of the fitted dose curve at least 0.9, where 1 is the maximum). In short, it runs like this: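 Readout is reporter-gene mRNA induction, detected as fluorescence after RT-PCR and capillary electrophoresis, fitted for gain of signal against DMSO controls. Transiently transfected HepG2 liver cells carrying GAL4-UAS reporter constructs were treated for 24 hours.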

Sequence of human RAR-related Orphan Receptor gamma (RORg), RORC (gene 6097) (P51449 whole entry, looked up, the tested form may be a part): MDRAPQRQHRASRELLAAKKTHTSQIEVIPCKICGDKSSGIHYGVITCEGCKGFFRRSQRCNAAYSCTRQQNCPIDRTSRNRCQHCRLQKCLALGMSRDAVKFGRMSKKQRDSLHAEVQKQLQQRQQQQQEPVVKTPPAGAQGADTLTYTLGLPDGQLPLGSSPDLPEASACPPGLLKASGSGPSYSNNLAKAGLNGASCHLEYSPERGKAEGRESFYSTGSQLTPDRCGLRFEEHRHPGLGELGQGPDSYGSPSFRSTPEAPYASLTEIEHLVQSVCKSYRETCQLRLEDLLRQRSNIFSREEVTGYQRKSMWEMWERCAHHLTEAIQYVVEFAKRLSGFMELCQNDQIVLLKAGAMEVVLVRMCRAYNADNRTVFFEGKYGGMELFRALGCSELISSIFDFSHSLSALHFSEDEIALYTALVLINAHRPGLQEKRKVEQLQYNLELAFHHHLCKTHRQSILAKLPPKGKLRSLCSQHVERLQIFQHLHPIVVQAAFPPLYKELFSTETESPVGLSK
Sequence of human Peroxisome Proliferator-activated Receptor delta (PPARd), PPARD (gene 5467) (Q03181 whole entry, looked up, the tested form may be a part): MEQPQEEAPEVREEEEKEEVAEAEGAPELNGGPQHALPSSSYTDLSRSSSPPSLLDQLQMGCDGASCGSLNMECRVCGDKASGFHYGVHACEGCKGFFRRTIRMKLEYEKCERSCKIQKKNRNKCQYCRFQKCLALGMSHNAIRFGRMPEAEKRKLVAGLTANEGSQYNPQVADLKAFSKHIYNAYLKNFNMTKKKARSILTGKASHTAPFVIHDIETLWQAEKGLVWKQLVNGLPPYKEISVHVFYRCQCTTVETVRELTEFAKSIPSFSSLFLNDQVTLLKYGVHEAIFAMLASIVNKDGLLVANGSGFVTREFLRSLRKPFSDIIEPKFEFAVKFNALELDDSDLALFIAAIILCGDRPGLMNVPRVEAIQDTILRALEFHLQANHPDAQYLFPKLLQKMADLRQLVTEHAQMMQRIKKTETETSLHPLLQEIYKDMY
Sequence of human Retinoic Acid Receptor gamma (RARg), RARG (gene 5916) (P13631 whole entry, looked up): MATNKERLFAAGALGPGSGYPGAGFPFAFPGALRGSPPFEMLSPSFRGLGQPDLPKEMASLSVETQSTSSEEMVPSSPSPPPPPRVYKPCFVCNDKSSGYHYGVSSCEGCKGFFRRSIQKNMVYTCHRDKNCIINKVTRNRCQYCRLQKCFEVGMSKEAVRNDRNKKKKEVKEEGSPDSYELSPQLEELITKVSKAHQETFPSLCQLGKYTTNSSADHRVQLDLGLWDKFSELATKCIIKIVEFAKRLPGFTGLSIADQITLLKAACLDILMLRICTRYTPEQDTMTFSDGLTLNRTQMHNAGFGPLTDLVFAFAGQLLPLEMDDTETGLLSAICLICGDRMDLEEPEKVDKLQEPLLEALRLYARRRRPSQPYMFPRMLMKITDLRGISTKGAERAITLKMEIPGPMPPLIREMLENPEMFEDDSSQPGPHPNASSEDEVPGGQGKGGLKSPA
Sequence of Retinoic acid receptor RXR-alpha (Homo sapiens) (P19793 whole entry, looked up, the tested form may be a part): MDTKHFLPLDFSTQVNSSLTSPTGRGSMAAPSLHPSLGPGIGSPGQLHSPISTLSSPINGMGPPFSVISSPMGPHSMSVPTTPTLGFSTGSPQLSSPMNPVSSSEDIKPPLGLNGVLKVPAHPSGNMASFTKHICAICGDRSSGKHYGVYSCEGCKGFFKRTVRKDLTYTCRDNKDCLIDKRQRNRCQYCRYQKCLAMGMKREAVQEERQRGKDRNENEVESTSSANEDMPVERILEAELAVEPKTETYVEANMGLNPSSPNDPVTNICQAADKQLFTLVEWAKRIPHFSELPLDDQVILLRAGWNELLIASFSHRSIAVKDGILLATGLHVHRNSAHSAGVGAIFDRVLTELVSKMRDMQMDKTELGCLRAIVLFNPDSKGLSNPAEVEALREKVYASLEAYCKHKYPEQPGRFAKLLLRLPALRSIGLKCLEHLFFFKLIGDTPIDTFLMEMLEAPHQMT
Sequence of human RAR-related Orphan Receptor beta (RORb), RORB (gene 6096) (Q92753 whole entry, looked up, the tested form may be a part): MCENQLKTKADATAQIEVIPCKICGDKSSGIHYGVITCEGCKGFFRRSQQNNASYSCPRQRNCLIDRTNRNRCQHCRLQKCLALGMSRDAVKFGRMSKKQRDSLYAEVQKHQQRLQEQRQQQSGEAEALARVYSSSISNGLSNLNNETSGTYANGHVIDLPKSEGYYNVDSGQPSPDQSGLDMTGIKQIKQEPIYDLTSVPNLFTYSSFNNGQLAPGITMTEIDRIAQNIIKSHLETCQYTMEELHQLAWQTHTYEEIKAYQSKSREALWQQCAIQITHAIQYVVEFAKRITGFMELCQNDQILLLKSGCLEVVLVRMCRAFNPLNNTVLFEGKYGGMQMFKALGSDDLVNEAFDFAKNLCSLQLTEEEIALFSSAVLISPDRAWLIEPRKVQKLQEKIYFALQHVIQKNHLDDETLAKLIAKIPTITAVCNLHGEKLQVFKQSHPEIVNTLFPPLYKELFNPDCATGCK
Sequence of E-selectin (Homo sapiens) (P16581 whole entry, looked up): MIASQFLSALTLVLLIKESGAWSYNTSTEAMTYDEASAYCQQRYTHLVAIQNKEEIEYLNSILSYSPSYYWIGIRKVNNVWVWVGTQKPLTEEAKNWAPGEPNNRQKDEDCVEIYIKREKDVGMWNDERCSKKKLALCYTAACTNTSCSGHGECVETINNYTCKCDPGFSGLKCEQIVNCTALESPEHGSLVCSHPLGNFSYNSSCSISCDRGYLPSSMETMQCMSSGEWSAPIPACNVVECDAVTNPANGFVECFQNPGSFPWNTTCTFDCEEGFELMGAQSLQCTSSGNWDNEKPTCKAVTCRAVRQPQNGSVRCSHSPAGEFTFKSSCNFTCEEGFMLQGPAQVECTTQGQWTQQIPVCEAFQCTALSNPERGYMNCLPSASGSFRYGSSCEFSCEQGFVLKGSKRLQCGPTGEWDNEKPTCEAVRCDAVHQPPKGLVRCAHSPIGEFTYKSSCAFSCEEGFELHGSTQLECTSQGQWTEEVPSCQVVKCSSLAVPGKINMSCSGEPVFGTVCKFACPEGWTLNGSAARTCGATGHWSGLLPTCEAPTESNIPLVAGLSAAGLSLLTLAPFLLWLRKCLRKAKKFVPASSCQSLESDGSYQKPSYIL
Sequence of human Retinoid X Receptor beta (RXRb), RXRB (gene 6257) (P28702 whole entry, looked up, the tested form may be a part): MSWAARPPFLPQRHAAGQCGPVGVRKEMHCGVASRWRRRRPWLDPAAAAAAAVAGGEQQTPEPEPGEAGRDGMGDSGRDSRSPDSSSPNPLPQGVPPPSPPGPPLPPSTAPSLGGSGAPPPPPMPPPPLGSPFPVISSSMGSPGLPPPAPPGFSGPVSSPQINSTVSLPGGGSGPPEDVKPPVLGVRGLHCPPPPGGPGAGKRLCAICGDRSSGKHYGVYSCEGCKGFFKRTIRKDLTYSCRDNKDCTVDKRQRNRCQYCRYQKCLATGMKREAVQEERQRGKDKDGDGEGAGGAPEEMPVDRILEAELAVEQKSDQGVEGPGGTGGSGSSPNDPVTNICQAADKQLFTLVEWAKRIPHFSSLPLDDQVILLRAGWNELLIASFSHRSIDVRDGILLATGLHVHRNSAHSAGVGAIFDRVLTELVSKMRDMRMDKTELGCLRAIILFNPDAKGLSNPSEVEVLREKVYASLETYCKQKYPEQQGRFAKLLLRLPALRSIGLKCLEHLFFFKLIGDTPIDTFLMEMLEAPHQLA

On to `CC1(C)C(C(=O)OC(C#N)c2cccc(Oc3ccccc3)c2)C1(C)C` (stereo not drawn), for which the outcome in assay [1], in assay [2], in assay [3], in assay [4], in assay [5] and in assay [10] was inactive. Also, the call in assay [11], in assay [12], in assay [13] and in assay [14] was inactive. Moreover, the AC50 is 13.7 µM (active) in assay [6], 7.92 µM (active) in [7], 16.9 µM (active) in [8] and 9.21 µM (active) in assay [9].

With `C=C(C)CN(CC)c1c([N+](=O)[O-])cc(C(F)(F)F)cc1[N+](=O)[O-]`, the outcome in assay [1], in [2], in assay [4], in assay [5], in assay [8] and in assay [10] was inactive. The compound was called inactive in assay [15], in [16], in assay [11], in [13], in assay [17] and in [18]. The outcome in [14] was inactive. In addition, the AC50 in assay [6] was 30.2 µM (active); in [7] it was 33.4 µM (active); in assay [9], 13.6 µM (active).

`COc1ccc(-c2ccccc2)cc1NNC(=O)OC(C)C`: the result in assay [1], in assay [2], in assay [4], in assay [5], in assay [7] and in assay [9] was inactive. Also, the outcome in [19], in [16], in [11], in assay [13], in assay [18] and in [14] was inactive. Also, the AC50 in assay [8] is 50 µM (active).

As for `Clc1nc(Cl)nc(Nc2ccccc2Cl)n1`, the outcome in assay [1], in assay [2], in assay [4], in assay [6], in assay [7] and in assay [9] was inactive. In addition, the compound was called inactive in [16], in assay [12], in assay [13], in assay [17], in [18] and in assay [14]. Further, in [8], the AC50 was 9.95 µM (active).

On to `C=CCOC(=O)C(C)(C)OC(=O)c1cc(-n2c(=O)cc(C(F)(F)F)n(C)c2=O)ccc1Cl`, for which the outcome in assay [1], in assay [2], in [4], in assay [7], in assay [8] and in [9] was inactive. Also, the result in assay [16], in [12], in assay [13], in assay [18] and in [14] was inactive.

Regarding `COC(=O)N(C(=O)N1CO[C@@]2(C(=O)OC)Cc3cc(Cl)ccc3C2=N1)c1ccc(OC(F)(F)F)cc1`, the result in assay [1], in [2], in assay [3], in assay [4], in [8] and in assay [10] was inactive. In addition, the call in [19], in [15], in assay [16], in assay [11], in [12] and in assay [13] was inactive. The outcome in assay [18] was inactive. The AC50 in assay [7] was 5.55 µM (active); in assay [9], 5.9 µM (active); in assay [14] it was 6.07 µM (active).

Take `CC(C)(C)C(=O)C(Oc1ccc(Cl)cc1)n1cncn1` (stereo not drawn): the result in assay [1], in [2], in [3], in assay [4], in assay [5] and in [7] was inactive. In addition, the outcome in [8], in assay [10], in [16], in [11], in assay [12] and in assay [13] was inactive. Besides, the result in [17], in [18] and in assay [14] was inactive. Also, the AC50 was 50 µM (active) in [6] and 19.9 µM (active) in assay [9].

For the compound `O=C(Nc1ccccc1-c1ccc(Cl)cc1)c1cccnc1Cl`, the result in assay [1], in assay [2], in [3], in assay [4], in [7] and in [9] was inactive. Besides, the outcome in assay [19], in assay [15], in [16], in [11], in [12] and in [13] was inactive. The result in assay [17], in [18] and in [14] was inactive. The AC50 in [8] was 10.9 µM (active).

As for `OC(c1ccc(Cl)cc1)(c1ccc(Cl)cc1)C(Cl)(Cl)Cl`, the AC50 in assay [1] is 14.1 µM (active); in assay [2], 29.8 µM (active); in assay [4] it was 29 µM (active); in [7], 11.6 µM (active); in assay [13] it was 13.8 µM (active); in [18], 29.3 µM (active). For the same compound, the AC50 in assay [14] was 13.8 µM (active). In addition, the result in [6], in [8], in [9], in [16] and in [11] was inactive.

The values above are taken from PubChem BioAssay (EPA / NIEHS).
